Source: PubChem BioAssay AID1159580 (chemical genetic matrix, 2015)
In all, about 5,500 compounds went through this assay and about 2,000 (36%) were called active. Another 18% or so got no clear call; they are omitted. Cut-off read from the data, not from the text of the source: active = normalized growth mostly below about 0.91 (no sharp cut-off); inconclusive = no clear call, values can overlap the other calls; inactive = mostly above about 0.92. Some of the results follow.

Experiment: chemical genetic growth profiling, strain panel (AID 1159580);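 note: tested at 20 µM; growth read once vehicle control cultures reached saturation at 30 °C; 1 = growth at the plate median or of vehicle wells; lower values mean less growth of the strain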
Settings: S. cerevisiae deletion strains, growth OD
[1] = locus YAL021C, strain ccr4, active compounds read low
[2] = locus YAL026C, strain drs2, active compounds read low
[3] = locus YAL030W, strain snc1, active compounds read low
[4] = locus YBL061C, strain skt5, active compounds read low
[5] = locus YBR009C, strain hhf1, active compounds read low
[6] = locus YBR023C, strain chs3, active compounds read low
[7] = locus YBR171W, strain sec66, active compounds read low
[8] = locus YBR231C, strain swc5, active compounds read low
[9] = locus YBR279W, strain paf1, active compounds read low
[10] = locus YCL011C, strain gbp2, active compounds read low
[11] = locus YCL016C, strain dcc1, active compounds read low
[12] = locus YCL061C, strain MRC1, active compounds read low
[13] = locus YCL069W, strain vba3, active compounds read low
[14] = locus YCR088W, strain abp1, active compounds read low
[15] = locus YDL005C, strain med2, active compounds read low
[16] = locus YDL040C, strain nat1, active compounds read low
[17] = locus YDR001C, strain nth1, active compounds read low
[18] = locus YDR069C, strain doa4, active compounds read low
[19] = locus YDR137W, strain rgp1, active compounds read low
[20] = locus YDR159W, strain sac3, active compounds read low
[21] = locus YDR297W, strain sur2, active compounds read low
[22] = locus YDR334W, strain swr1, active compounds read low
[23] = locus YDR335W, strain msn5, active compounds read low
[24] = locus YDR392W, strain spt3, active compounds read low
[25] = locus YEL003W, strain gim4, active compounds read low
[26] = locus YEL037C, strain rad23, active compounds read low
[27] = locus YEL061C, strain CIN8 (second series), active compounds read low
[28] = locus YER015W, strain faa2, active compounds read low
[29] = locus YER016W, strain bim1, active compounds read low
[30] = locus YER111C, strain swi4, active compounds read low
[31] = locus YER155C, strain BEM2 (second series), active compounds read low
[32] = locus YFR010W, strain ubp6, active compounds read low
[33] = locus YGL167C, strain pmr1, active compounds read low
[34] = locus YGL173C, strain kem1, active compounds read low
[35] = locus YGL227W, strain vid30, active compounds read low
[36] = locus YGL240W, strain doc1, active compounds read low
[37] = locus YGL253W, strain hxk2, active compounds read low
[38] = locus YHR013C, strain ard1, active compounds read low
[39] = locus YHR027C, strain rpn1, active compounds read low
[40] = locus YHR030C, strain SLT2, active compounds read low
[41] = locus YHR079C, strain IRE1, active compounds read low
[42] = locus YHR142W, strain chs7, active compounds read low
[43] = locus YJL092W, strain hpr5, active compounds read low
[44] = locus YJL095W, strain BCK1 (second series), active compounds read low
[45] = locus YJL095W, strain BCK1, active compounds read low
[46] = locus YJL115W, strain asf1, active compounds read low
[47] = locus YJL129C, strain trk1, active compounds read low
[48] = locus YJL154C, strain vps35, active compounds read low
[49] = locus YJL164C, strain tpk1, active compounds read low
[50] = locus YJL166W, strain qcr8, active compounds read low
[51] = locus YJL187C, strain SWE1, active compounds read low
[52] = locus YJR066W, strain TOR1, active compounds read low
[53] = locus YKL160W, strain elf1, active compounds read low
[54] = locus YKR026C, strain gcn3, active compounds read low
[55] = locus YKR091W, strain srl3, active compounds read low
[56] = locus YLL001W, strain dnm1, active compounds read low
[57] = locus YLL026W, active compounds read low
[58] = locus YLL041C, strain sdh2, active compounds read low
[59] = locus YLR027C, strain aat2, active compounds read low
[60] = locus YLR113W, strain HOG1, active compounds read low
[61] = locus YLR221C, strain rsa3, active compounds read low
[62] = locus YLR258W, strain gsy2, active compounds read low
[63] = locus YLR262C, strain YPT6 (second series), active compounds read low
[64] = locus YLR320W, strain mms22, active compounds read low
[65] = locus YLR342W, strain FKS1, active compounds read low
[66] = locus YLR357W, strain rsc2, active compounds read low
[67] = locus YLR370C, strain arc18, active compounds read low
[68] = locus YLR384C, strain iki3, active compounds read low
[69] = locus YML120C, strain ndi1, active compounds read low
[70] = locus YMR058W, strain fet3, active compounds read low
[71] = locus YMR125W, strain sto1, active compounds read low
[72] = locus YMR129W, active compounds read low
[73] = locus YMR205C, strain PFK2, active compounds read low
[74] = locus YMR231W, strain pep5, active compounds read low
[75] = locus YNL071W, strain lat1, active compounds read low
[76] = locus YNL183C, strain NPR1, active compounds read low
[77] = locus YNL209W, strain ssb2, active compounds read low
[78] = locus YNL248C, strain rpa49, active compounds read low
[79] = locus YNL322C, strain KRE1 (second series), active compounds read low
[80] = locus YNR049C, strain mso1, active compounds read low
[81] = locus YOR001W, strain rrp6, active compounds read low
[82] = locus YOR070C, strain gyp1, active compounds read low
[83] = locus YOR080W, strain dia2, active compounds read low
[84] = locus YOR083W, strain WHI5, active compounds read low
[85] = locus YOR106W, strain vam3, active compounds read low
[86] = locus YOR231W, strain MKK1, active compounds read low
[87] = locus YOR265W, strain rbl2, active compounds read low
[88] = locus YOR270C, strain vph1, active compounds read low
[89] = locus YOR290C, strain snf2, active compounds read low
[90] = locus YPL051W, strain arl3, active compounds read low
[91] = locus YPL078C, strain atp4, active compounds read low
[92] = locus YPL106C, strain sse1, active compounds read low
[93] = locus YPL240C, strain hsp82, active compounds read low
[94] = locus YPL256C, strain CLN2, active compounds read low

Measured: normalized growth

NC(=O)C(c1ccccc1)(c1ccccc1)C1CCN(CCc2ccc3c(c2)CCO3)C1 (stereo not given)
inactive: [1] 1.01 | [2] 1.02 | [3] 1.03 | [4] 1.01 | [5] 1.04 | [6] 1.02 | [7] 1.04 | [8] 0.976 | [9] 1.02 | [10] 1.03 | [11] 1.03 | [12] 1.02 | [13] 1.02 | [14] 1.02 | [15] 1.02 | [16] 1.03 | [17] 1.02 | [18] 1.04 | [19] 1.1 | [20] 1.03 | locus YDR195W, strain ref2 1.04 | [21] 1.02 | [22] 1.03 | [23] 1.01 | [24] 0.996 | [25] 1.03 | [26] 1.02 | [27] 1.01 | [28] 1.02 | [29] 1.04 | [30] 1.02 | [31] 1.04 | [32] 1.02 | [33] 1.02 | [34] 1.02 | [35] 1.01 | [36] 1.01 | [37] 1.02 | [38] 1.01 | [39] 1.03 | [40] 1.05 | [41] 1.05 | [42] 1 | [43] 1.01 | [44] 1.03 | [45] 0.986 | [46] 1.02 | [47] 0.999 | [48] 1.03 | [49] 1.04 | [50] 1.03 | [51] 1.02 | [52] 0.997 | [53] 1.02 | [54] 1.02 | [55] 1.02 | [56] 1.03 | [57] 1.02 | [58] 1.03 | [59] 1.03 | [60] 1.01 | [61] 1.02 | [62] 1.04 | [63] 1.08 | [64] 1.01 | [65] 1.02 | [66] 0.966 | [67] 1.01 | [68] 1.03 | [69] 1.01 | [70] 1.02 | [71] 1.01 | [72] 1.02 | [73] 1.03 | [74] 1.02 | [75] 1.01 | [76] 0.997 | [77] 1.02 | [78] 1.03 | [79] 1.04 | [80] 1.02 | [81] 1.03 | [82] 1.03 | [83] 1.01 | [84] 1 | [85] 1.01 | [86] 1.04 | [87] 1.05 | [88] 1.02 | [89] 1.08 | [90] 1.04 | [91] 1.01 | [92] 1.05 | [93] 1.03 | [94] 1.06

Nc1c(S(=O)(=O)O)cc(Nc2ccc(Nc3nc(Cl)nc(Nc4ccc(S(=O)(=O)O)cc4)n3)c(S(=O)(=O)O)c2)c2c1C(=O)c1ccccc1C2=O
inactive: locus YAL013W, strain DEP1, active compounds read low 0.977 | locus YAL040C, strain CLN3, active compounds read low 1.09 | locus YCL061C, strain MRC1 (second series), active compounds read low 1.01 | locus YDR150W, strain NUM1, active compounds read low 1.03 | locus YDR363W, strain ESC2, active compounds read low 1.01 | locus YER002W, strain NOP16, active compounds read low 1.03 | locus YGR078C, strain PAC10, active compounds read low 1.04 | locus YMR307W, strain GAS1, active compounds read low 1.05 | locus YNL128W, strain TEP1, active compounds read low 1.03 | locus YNL175C, strain NOP13, active compounds read low 1.03 | locus YNL197C, strain WHI3, active compounds read low 1.04 | locus YNL224C, strain SQS1, active compounds read low 1.04 | locus YNL322C, strain KRE1, active compounds read low 1.01 | locus YOR083W, strain WHI5 (second series), active compounds read low 1.04 | locus YPL241C, strain CIN2, active compounds read low 1.02

CC(=O)O[C@H]1[C@@H]2[C@@H](OC(=O)Cc3ccccc3)[C@@H](C)C[C@]2(OC(C)=O)C(=O)/C(C)=C/[C@H]2[C@H](CC[C@@]13CO3)C2(C)C
active: [75] 0.914
inactive: [1] 0.975 | [2] 0.985 | [3] 0.986 | [4] 0.984 | [5] 1 | [6] 0.982 | [7] 0.976 | [8] 0.988 | [9] 0.983 | [10] 0.979 | [11] 0.989 | [12] 0.992 | [13] 0.991 | [14] 0.992 | [15] 0.976 | [16] 0.978 | [17] 0.985 | [18] 0.98 | [19] 0.85 | [20] 0.977 | locus YDR195W, strain ref2 1.01 | [21] 0.97 | [22] 0.934 | [23] 0.978 | [24] 0.84 | [25] 0.981 | [26] 0.987 | [27] 0.984 | [28] 0.989 | [29] 0.979 | [30] 0.992 | [31] 0.984 | [32] 0.977 | [33] 0.97 | [34] 0.958 | [35] 0.99 | [36] 0.99 | [37] 0.974 | [38] 0.926 | [39] 0.983 | [40] 0.988 | [41] 0.981 | [42] 0.958 | [43] 0.97 | [44] 0.977 | [45] 0.989 | [46] 0.969 | [47] 0.941 | [48] 0.993 | [49] 0.982 | [50] 0.981 | [51] 0.988 | [52] 0.963 | [53] 0.972 | [54] 0.982 | [55] 0.985 | [56] 0.98 | [57] 0.98 | [58] 0.97 | [59] 0.975 | [60] 0.966 | [61] 0.975 | [62] 0.986 | [63] 0.878 | [64] 0.971 | [65] 0.966 | [66] 1.03 | [67] 0.987 | [68] 0.983 | [69] 0.967 | [70] 0.98 | [71] 1 | [72] 0.989 | [73] 0.984 | [74] 0.993 | [76] 0.909 | [77] 0.989 | [78] 0.98 | [79] 0.981 | [80] 0.978 | [81] 0.955 | [82] 0.985 | [83] 0.974 | [84] 0.972 | [85] 0.951 | [86] 0.961 | [87] 0.983 | [88] 0.815 | [89] 0.929 | [90] 0.958 | [91] 0.978 | [92] 1 | [93] 0.966 | [94] 0.967
